Screening results: PubChem BioAssay, National Center for Advancing Translational Sciences (NCATS)
An excerpt weighted towards active compounds, which were near 10% of everything screened.
G9a inh: blocks human histone lysine methyltransferase G9a; Q96KQ7; G9a H3K9 monomethylation, AlphaScreen, 2 h; Potency, µM (doses to about 102 µM), without a hit: top-dose activity, negative = inhibition, usual class: inhibitors; hit rate 8.8% among 350,000; AID 504332; note: potency is the fitted concentration of half-maximal effect; % is set by controls: 0 for no effect and ±100 for the full control effect; nearly all actives have a fitted effect of over 75% in size
Target sequence (Q96KQ7 913-1193 limits assumed): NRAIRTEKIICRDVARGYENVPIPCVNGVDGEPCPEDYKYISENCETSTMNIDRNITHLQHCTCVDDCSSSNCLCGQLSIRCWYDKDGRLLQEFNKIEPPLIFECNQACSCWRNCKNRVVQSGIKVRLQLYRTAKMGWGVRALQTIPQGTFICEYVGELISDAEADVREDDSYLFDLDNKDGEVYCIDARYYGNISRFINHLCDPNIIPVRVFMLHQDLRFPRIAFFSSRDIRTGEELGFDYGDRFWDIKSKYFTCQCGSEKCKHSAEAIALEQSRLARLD
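AlphaScreen read-out: biotin-H3K9 peptide (500 nM) methylation by 20 nM enzyme with 20 uM SAM, 2 h at room temperature after 15 min compound preincubation; anti-monomethyl H3K9 antibody plus donor/acceptor beads, 10 min dark.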
CtBP-E1A blk: blocks the CtBP interaction with E1A; activity change, % (test concentration not listed); hit rate 0.49% among 340,000; AlphaScreen GST-E1A/His-CtBP binding, 1536-well; active compounds read low; AID 651724; in the data active = activity change below about -65%; inconclusive = mostly about -30% to -63%; note: % is set by controls: 0 for no effect and ±100 for the full control effect
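Steps: dispense buffer (Tris pH 8.0, NaCl 300 mM, TCEP 1 mM, BSA, Tween 20); add 5X protein mix (GST-E1A, His-CtBP, 125 nM each); pin 23 nL compound; 2 h at 37 °C, dark; add 5X beads (50 ug/mL); 1 h; read.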
HP1b chromo inh: HP1-beta chromodomain-methylated histone interaction inhibition. P83916. AlphaScreen HP1-beta / biotin-H3K9me3 peptide binding. Potency, µM (titrated, usually from 114 µM), for inactives: at the highest dose activity change, negative = inhibition, hits mostly inhibitors. hit rate 0.56% among 390,000; note: potency is the fitted concentration of half-maximal effect; nearly all actives have a fitted effect of over 70% in size
Target sequence (P83916 whole entry, looked up): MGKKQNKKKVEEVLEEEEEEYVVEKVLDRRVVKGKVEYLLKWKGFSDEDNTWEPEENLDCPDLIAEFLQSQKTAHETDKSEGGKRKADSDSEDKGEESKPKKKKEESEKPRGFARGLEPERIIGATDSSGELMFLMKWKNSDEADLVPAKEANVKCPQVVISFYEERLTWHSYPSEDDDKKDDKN
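Compound inhibition of the preformed complex between 50 nM HP1-beta and 50 nM biotinylated H3K9me3 peptide was read by AlphaScreen. Buffer was PBS pH 7.4 with 0.01% Tween-20. Incubations ran 30 min at room temperature, with 10 ug/mL donor/acceptor beads.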
Six1-Eya2 inh: blocks human Six1 binding to Eya2 | AlphaScreen GST-Six1/His-Eya2 binding, biochemical; active compounds read low | activity change, % (test concentration not listed) | Q15475+O00167 | AID 651725 | hit rate 0.56% among 360,000; in the data active = activity change below about -65%; inconclusive = mostly about -30% to -63%; note: % is set by controls: 0 for no effect and ±100 for the full control effect
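AlphaScreen with GST-Six1 and His-Eya2 (5X mix: 250 nM and 500 nM), glutathione donor and nickel acceptor beads; buffer 50 mM Tris pH 8.0, 300 mM NaCl, 1 mM TCEP; 1 h at 37 C in the dark.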
JMJD2A Tudor: JMJD2A Tudor domain (human) inhibition; O75164; AlphaScreen JMJD2A-Tudor / H3K4me3 peptide binding; Potency, µM (series often up to 114 µM), inactives show at the top dose activity change, negative = inhibition, actives largely listed as inhibitors; hit rate 4.4% among 390,000; AID 504339; note: potency is the fitted concentration of half-maximal effect; % is set by controls: 0 for no effect and ±100 for the full control effect; nearly all actives have a fitted effect of over 50% in size
BAZ2B block: inhibitors of human BAZ2B bromodomain; hit rate 4.4% among 360,000; AID 504333; AlphaScreen BAZ2B-H3K14Ac peptide displacement; Potency, µM (highest dose often 114 µM), for inactives: at the top dose activity change, negative = inhibition, actives largely listed as inhibitors; Q9UIF8; note: potency is the fitted concentration of half-maximal effect; % is set by controls: 0 for no effect and ±100 for the full control effect; nearly all actives have a fitted effect of over 60% in size
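BAZ2B (50 nM) with biotin-H3(5-23)K14Ac peptide (50 nM) in PBS pH 7.4, 0.01% Tween-20, preformed 30 min, then compound 30 min at room temperature; top concentration 110uM. AlphaScreen streptavidin donor/nickel chelate acceptor beads (10 ug/mL final), 20 min dark, signal read.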
* hit, by the source's call; ? = inconclusive; nt = no result given; [ ] = remark or other dose. Unless noted, calls come from the whole dose curve; as a rule, active = well fitted inhibition curve with a large enough effect; inconclusive = small, poorly fitted or top-dose-only effect; inactive = no such curve, though single readings can be large or run the other way.

SMILES	G9a inh	CtBP-E1A blk	HP1b chromo inh	Six1-Eya2 inh	JMJD2A Tudor	BAZ2B block
O=S(=O)(c1ccccc1F)N1CCN(c2nc(-c3cccnc3)nc3ccccc23)CC1	14%[12.7 µM]	nt	46%	-18	-34%	-9%
Cc1cccc(OCC(=O)Nc2ccccc2N2CCCCC2)c1C	22%	18	127%	12	44%	38%
Cc1cc(N2CCN(c3ccc(F)cc3)CC2)n2nc(-c3ccc(Cl)cc3)nc2n1	6%[59 µM]	nt	29%	nt	-4%	-2%
CCN(CC)c1ccc(/C=N/NC(=O)CNC(=O)c2ccc3c(c2)OCCO3)cc1	45µM*	0	0%	?	-33%	-31%
COc1ccc(C)cc1Nc1nc(-c2c[nH]c3ccccc23)cs1	3.2µM*	-15	-24%[57 µM]	10	?	50µM*
Cn1nccc1C(=O)NC(=S)Nc1sc2c(c1C#N)CCCCC2	50µM*	-9	14%	0	-9%	-4%
COc1ccc(Cc2nc(=S)[nH][nH]2)cc1Br	-118%	-2	?	8	-18%[57.1 µM]	?
CCOC(=O)C1CCN(Cc2ccc(OC)c(C)c2OC)CC1	?	-10	?	-2	1.1µM*	50µM*
C=CCc1cc(OC)ccc1OCCOCCC(C(=O)OCC)C(=O)OCC	65%[59 µM]	23	134%	22	47%	34%
Cc1ccc(S(=O)(=O)Nc2ccc(O)c3cccnc23)cc1	?	-29	-7%	-24	?	-23%
CSCCC1Nc2ccc(S(=O)(=O)N3CCOCC3)cc2NC1=O (centres undefined)	3.2µM*	6	29%	1	-19%	nt
Cc1ccc2nc(-c3ccc(NC(=O)COC(=O)c4ccc(=O)[nH]c4)cc3)sc2c1	-15%[59 µM]	-1	-17%	-20	45µM*	-1%
CN1CCN(S(=O)(=O)c2cccc(C(=O)Nc3cc(C(F)(F)F)ccc3N3CCCCC3)c2)CC1	45µM*	-16	12%	1	-31%	-11%
COc1ccc(S(=O)(=O)NCC(c2cccnc2)N2CCN(c3ccc(F)cc3)CC2)cc1C (centres undefined)	?	-12	-16%	-13	?	?
CCOc1cc(CNn2cn[nH]c2=S)cc(Cl)c1OCc1ccccc1F	7.9µM*	2	9%	-2	?	-2%
COc1ccc(N(CC(=O)NCc2ccco2)S(C)(=O)=O)cc1	?	10	26%	-4	-11%	-2%
CC(C)c1ccc(S(=O)(=O)Nc2ccc(N3CCOCC3)cc2)cc1	?	9	-1%	-16	-32%	45µM*
COc1ccc(OCC(=O)Nc2ccc(-c3nc4cc(C)cc(C)c4o3)cc2)cc1	-10%[59 µM]	nt	27%	nt	-19%	-4%
O=S(=O)(c1ccc(Cl)cc1)N1CCN(S(=O)(=O)c2ccc3c(c2)OCCO3)CC1	nt	nt	nt	nt	-12%	nt
O=C(CCNC(=O)c1ccccc1)Nc1cccnc1	-26%	-1	-1%	14	45µM*	19%
COc1cccc2c1cc1c(=O)n(CC(=O)O)nc(C)n12	-3%[59 µM]	nt	42%	nt	-4%	-1%
COCCn1c(SCC(=O)Nc2ccccc2OC)nnc1-c1ccco1	12%	-15	4%	6	2%	-9%
Cc1cc(NC(=O)CSc2nnc(CNC(=O)c3cccc(C(F)(F)F)c3)o2)no1	nt	-78*	22%	-72*	-24%	8%
COc1ccc(C2C=C(C)Nc3nc(SC)nn32)cc1 (centres undefined)	56µM*	?	38%	?	-18%	0%
Fc1ccc(Nc2nc(NCc3ccco3)nc3nccnc23)cc1	nt	nt	15%[57 µM]	nt	-8%[57.1 µM]	nt
SMILES	G9a inh	CtBP-E1A blk	HP1b chromo inh	Six1-Eya2 inh	JMJD2A Tudor	BAZ2B block
O=c1cc(O)n(-c2ccc(Cl)cc2)c(=S)[nH]1	10µM*	-5	41%	-1	-16%	-2%
CCN(CC(=O)Nc1ccccc1OC)CC(=O)Nc1ccccc1-c1ccccc1	50µM*	5	?	0	2.2µM*	28µM*
O=C(O)c1ccc(CNCc2ccccc2Cl)s1	-4%[59 µM]	nt	33%	nt	-8%	2%
O=C(Nc1ccc(-c2ccco2)cc1)C1CCCN(Cc2ccc(CO)o2)C1 (centres undefined)	nt	-5	-13%	-13	?	?
c1ccc2c(OCCCCN3CCCC3)cccc2c1	35µM*	nt	?	-5	40µM*	56µM*
Cc1ccc(C(=O)CCC(=O)Nc2ncccc2C)cc1	0%[12.7 µM]	nt	16%	4	-27%	-38%
CN(C)c1ccc(/C=N/NC(=O)c2ccccc2Cl)cc1	40µM*	-5	-7%	-2	-31%	-35%
Cc1ccc(S(=O)(=O)N(C)CCCN(C)c2nc(-c3cccs3)nc3ccccc23)cc1	nt	nt	37%	nt	-11%	nt
Cc1cccc(NC(=S)N/N=C2/CCCCc3ccccc32)c1	-10%[59 µM]	?	?	?	?	40µM*
CN(C)CC(C(=O)c1ccccc1)c1ccccc1 (centres undefined)	-6%[12.7 µM]	-2	58%	0	5%	11%
CCOc1nc(NCc2ccco2)nc(Nc2ccc(OC)cc2)n1	?	-12	-7%	-16	-16%	50µM*
Cc1cc(C)nc(SCC(=O)Nc2ccc(S(=O)(=O)Nc3ncccn3)cc2)n1	nt	4	24%	4	3%	-15%
CCN(CC)C(=O)c1sc2c(c1C)c(=O)n(-c1ccc(Cl)c(Cl)c1)c(=O)n2CC(=O)Nc1cccc(OC)c1	1%[59 µM]	nt	18%	nt	-24%	-3%
Cc1sc2nc(-c3cccnc3)[nH]c(=O)c2c1-c1ccccc1	11µM*	-1	-12%	-4	-17%	nt
CCC(=O)N1CCc2cc(CNC(=O)Nc3ccc(OC)cc3OC)ccc21	-3%[59 µM]	nt	1%[57 µM]	nt	-18%	-8%
COCCn1c(=O)[nH]c2cc(C(=O)Nc3nnc(C)s3)ccc21	79µM*	-4	-3%	1	-12%	3%
CC(C)C(C)(C#N)NC(=O)CSc1nc2scc(-c3ccco3)c2c(=O)n1-c1ccccc1 (centres undefined)	45µM*	-1	50%	-7	-3%[11.4 µM]	-11%
CCC1Nc2ncnc(N3CCCCC3)c2N(Cc2ccc(Cl)cc2)C1=O (centres undefined)	nt	1	56%	4	?	nt
CC1=C(/C=C/C(C)=C/C=C/C(C)=C/C(=O)O)C(C)(C)CCC1O (centres undefined)	-12%[59 µM]	nt	nt	nt	nt	nt
O=C1C(Cl)=C(NCc2ccco2)C(=O)c2ccccc21	nt	?	50µM*	?	?	nt
CCOC(=O)Cn1c(=O)n(-c2cccc(Cl)c2)c2nc(-c3ccccc3Cl)nc(C(N)=O)c21	2%[59 µM]	nt	17%[57 µM]	nt	-34%	-17%
O=C(O)c1cccc(C(=O)O)c1Br	9%	8	4%	2	89µM*	?
Cc1ccc(/C=N/n2c(-c3ccncc3)n[nH]c2=S)cc1	1.4µM*	nt	7%	8	2.2µM*	-32%
CCCCn1c(SCC(=O)c2ccc(O)c(O)c2)nc2ccsc2c1=O	7%[59 µM]	-3	?	-12	?	?
